Source: PubChem (Broad Institute)
EWS-Fli block: inhibitors of EWS/Fli oncoprotein transcriptional activity; A673 NR0B1-luciferase reporter, viability-normalised; AID 651661; inhibition, % at 12.6 µM; hit rate 0.67% among 350,000;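 active = mean inhibition of at least 50% after viability correction, with every replicate also passing that limit; inconclusive = mean reaches 50% but only one of two replicates passes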;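 also: firefly luciferase signal divided by Alamar Blue viability fluorescence both relative to DMSO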
TRPM1 prom inh: MITF TRPM1 promoter inhibition in SK-MEL-5 cells | inhibition, % at 12.5 µM | hit rate 0.83% among 330,000 | SK-MEL-5 TRPM1 promoter luciferase, 24 h;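 active = mean inhibition across replicates of 60% or more, whatever share of single replicates reaches that level; inconclusive = some that reach 60%, reason not given; inactive = mean inhibition across replicates below 60%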
Wnt bcat act: Wnt/beta-catenin pathway activation | Wnt/beta-catenin reporter cell assay, activator, plate reader | activation, % at 9.35 µM | hit rate 1.2% among 300,000; in the data active = activation above about 30%, passing the limit was not always enough; inconclusive = no clear call, values can overlap the other calls;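 also: 0% = neutral control wells and 100% = positive control wells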
PAX8 inh HTS: PAX8 transcriptional activity inhibition. RMG-I TPO-luciferase reporter, SteadyGlo, 24 h. hit rate 1.2% among 360,000. inhibition, % at 12.6 µM. AID 652154;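 active = mean replicate inhibition at least 60% with every replicate also reaching 60%; inconclusive = only one of the two criteria is met; inactive = mean below 60% and not all replicates reaching 60%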;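 also: luciferase light reporting Pax8 driven TPO promoter activity; plate controls were median of neutral control wells for no effect and mitoxantrone controls for full effect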
MITF TRPM1 HTS: activators of MITF-driven TRPM1 promoter activity in SK-MEL-5 cells; SK-MEL-5 TRPM1-promoter luciferase, 24 h; % of positive control, neutral wells = 0; activation, % at 12.5 µM; hit rate 0.75% among 300,000;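 active = mean activation of at least 80% with every replicate also reaching 80%; inconclusive = mean reaches 80% but some replicate falls short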;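 also: 0% = neutral control wells and 100% = parthenolide positive control wells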
esBAF inh: inhibitors of esBAF chromatin remodeling in mouse ES cells. Bmi1-luciferase knock-in reporter, 24 h; 100% = twice the neutral-well signal. reporter increase, % at 12.5 µM. AID 602393. hit rate 2% among 350,000; in the data active = activation above about 40%; inconclusive = no clear call, values can overlap the other calls;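 also: 0% = median of the plate's neutral control wells and 100% = double that signal; a rise in the Bmi1 reporter signal indicates esBAF inhibition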
* hit, by the source's call; ? = inconclusive; . = no result shown. Rows were chosen to be rich in hits. Some 4% of all compounds tested hit in one or more screens of this group.

SMILES	EWS-Fli block	TRPM1 prom inh	Wnt bcat act	PAX8 inh HTS	MITF TRPM1 HTS	esBAF inh
O=C(CC1CC1)N1CC(=O)N2[C@H](CO)[C@H](c3ccc(C#Cc4ccccc4)cc3)[C@H]2C1	4	.	.	.	.	.
O=C(O)c1ccc(-n2ncc3c2/C(=C\c2cccc([N+](=O)[O-])c2)CC3)cc1	-9	-110	2	-25	113*	92*
Brc1ccc(/C=C/C=N/Nc2nc3ccccc3s2)cc1	.	-45	.	.	44	25
CC(C)Cn1cnc2c(SCc3ccccn3)nc(N)nc21	-3	-9	7	-5	8	6
O=C(Nc1nc2cc3c(cc2s1)OCCO3)c1ccco1	87*	?	7	.	-63	-76
C[C@H]1CN([C@@H](C)CO)C(=O)c2cccc(NS(=O)(=O)c3ccc(F)cc3)c2O[C@H]1CN(C)Cc1ccc(C(=O)O)cc1	-2	.	.	.	.	-2
Cc1ccc(C)c(NC(=O)c2cc(-c3ccccc3O)n[nH]2)c1	-51	-65	5	-88	56	65*
Cc1nc(COC(=O)c2c(C)nn(-c3ccccc3)c2C)cs1	.	-75	28	-108	86*	58*
O=C(O)Cc1c[nH]c2ccccc12	8	.	-2	.	.	-4
COCC(=O)Nc1ccc2c(c1)OC[C@@H](C)N(CC1CC1)C[C@H](C)[C@H](OC)CN(C)C2=O	-4	.	.	-2	.	1
Cc1[nH]c(C)c(C(=O)/C=C/c2ccc([N+](=O)[O-])cc2)c1C	63*	0	-5	2	4	11
O=C(Nc1cccc2cccnc12)c1ccc2c(c1)OCCO2	.	-55	4	.	55	48*
Cc1ccc(S(=O)(=O)N[C@@H]2CC[C@H](CCn3cc(C4CCCCC4)nn3)O[C@H]2CO)cc1	1	.	.	9	.	7
CC(C)(C)OC(=O)NCCCC[C@H](NC(=O)c1[nH]cnc1C(=O)Nc1ccc(CNC(=O)OC(C)(C)C)cc1)C(=O)OC(C)(C)C	39	.	-14	110*	.	.
CCCN(CCC)S(=O)(=O)c1ccc(N2CCCC2=O)c([N+](=O)[O-])c1	2	1	-3	7	-2	-5
C/C=C/c1ccc(C2[C@H]3CNC[C@@H]2N3Cc2cc(-c3ccccc3)on2)cc1 (stereo partly specified)	-16	.	.	7	.	.
O=C(O)c1ccc2c(c1)C(=O)N(c1ccc(C(=O)OCC(=O)c3ccccc3)cc1)C2=O	1	1	47*	-132	.	?
Cn1c(=O)c(C(=O)NCc2ccccc2)c(O)c2ccccc21	-61	-36	2	-29	.	45*
C[C@H]1CCCCO[C@H](CN(C)C(=O)Cc2ccccc2)[C@@H](C)CN([C@@H](C)CO)C(=O)c2cc(NC(=O)CCCN(C)C)ccc2O1	-8	.	.	-21	.	-8
COc1ccc(/C=C/c2ccncc2)cc1	.	-67	46*	-129	74	53*
O=C(Nc1cc(S(=O)(=O)N2CCOCC2)ccc1N1CCOCC1)c1ccc([N+](=O)[O-])s1	25	83*	4	4	-82	-5
O=C(C[C@@H]1CC[C@H]2[C@@H](COC[C@@H](O)CN2Cc2ccc(Oc3ccccc3)cc2)O1)N1CCN(c2ccccc2)CC1	36	.	.	64*	.	6
CC(C)NC(=O)Nc1ccc2c(c1)C(=O)N([C@@H](C)CO)C[C@@H](C)[C@H](CN(C)S(=O)(=O)c1cn(C)cn1)OCCCC[C@@H](C)O2	-9	.	.	9	.	1
CCCC(=O)Nc1nc(-c2ccc3c(c2)OCCO3)cs1	-102	-93	25	-247	91*	33
O=C(Nc1ccccc1)Nc1cccc2cccnc12	.	-42	.	-86	.	85*
SMILES	EWS-Fli block	TRPM1 prom inh	Wnt bcat act	PAX8 inh HTS	MITF TRPM1 HTS	esBAF inh
COc1ccc2c3c([nH]c2c1)[C@H](CO)N(C(=O)Nc1ccc(F)cc1)CC31CN(Cc2nccs2)C1	4	.	.	.	.	.
COc1ccc(S(=O)(=O)Nc2cccc3c2O[C@H](CN(C)CC2CCCCC2)[C@H](C)CN([C@H](C)CO)C3=O)cc1	0	.	.	-7	.	-3
CC(C)c1nnc(NC(=O)c2ccc3c(c2)OCO3)s1	?	-2	1	28	6	.
C[C@H](CO)N1C[C@H](C)[C@H](CN(C)Cc2ccccc2)OCc2cnnn2CCCC1=O	-3	.	.	.	.	-2
C[C@H]1CCCCO[C@H](CN(C)C(=O)NC2CCCCC2)[C@@H](C)CN([C@@H](C)CO)C(=O)c2cc(NC(=O)Nc3ccc(C(F)(F)F)cc3)ccc2O1	3	.	.	87*	.	5
CC(C)(C)c1nnc(NC(=O)c2ccc3c(c2)OCO3)s1	-111	-113	?	-200	121*	.
C[C@H](CO)N1C[C@H](C)[C@@H](CN(C)Cc2ccc(C(=O)O)cc2)Oc2ccc(NS(=O)(=O)c3ccc(F)cc3)cc2CC1=O	.	.	.	-27	.	.
Oc1ccc(CN2CCC(Cc3ccccc3)CC2)c2cccnc12	43	.	8	76*	.	.
O=C(NCc1ccccc1)c1cnc(Cl)c(Cl)c1	-11	-9	4	-18	13	6
CN(C)C(=O)C[C@@H]1CC[C@@H]2[C@H](COc3ccc(NC(=O)C4CCC4)cc3C(=O)N2C)O1	-3	.	.	.	.	.
C[C@H](CO)N1C[C@H](C)[C@@H](CN(C)S(C)(=O)=O)Oc2ccc(NC(=O)C3CC3)cc2CC1=O	-2	.	.	13	.	-4
Cc1cc(N2CCOCC2)nc2ccc(Cl)cc12	-101	-73	21	-161	?	57*
O=C(C1CCCC1)N1CC(=O)N2[C@H](CO)[C@@H](c3ccc(C#Cc4cccc(F)c4)cc3)[C@@H]2C1	2	.	.	.	.	.
CO[C@H]1CN(C)C(=O)c2cc(NC(=O)c3cnccn3)ccc2OC[C@H](C)N(C)C[C@@H]1C	-3	.	.	.	.	-3
C[C@@H]1CN([C@H](C)CO)C(=O)c2cc(NC(=O)Nc3ccc(C(F)(F)F)cc3)ccc2O[C@@H](C)CCCCO[C@H]1CN(C)C(=O)c1ccccc1	46	.	.	102*	.	-1
O=C(Nc1cccc(Cl)c1)N1C[C@@H]2[C@H](c3ccccc31)[C@@H](CO)N2C(=O)C1CC1	2	.	.	9	.	0
COCC(=O)Nc1ccc2c(c1)[C@H]1C[C@@H](CC(=O)NCc3cc(F)ccc3F)O[C@@H](CO)[C@H]1O2	-7	.	.	-9	.	-2
CC(OC(=O)c1ccc(-n2cnnn2)cc1)C(=O)Nc1ccccc1F (stereo unspecified)	-1	-4	51*	15	5	2
C[C@@H]1CCCCO[C@H](CN(C)S(=O)(=O)c2ccc(Cl)cc2)[C@@H](C)CN([C@@H](C)CO)C(=O)c2cc(NC(=O)NC3CCCCC3)ccc2O1	-3	.	.	23	.	-6
